Assay results reported in PubChem BioAssay (NCATS).
Inconclusive results are not listed. Entries that show only a call come without a potency. Where a structure was tested more than once in an assay, its records may differ in their call. Activity calls are given as the source filed them. The call rests on the fitted dose curve.

Legend:
[1] = Primary qHTS for Huh7 cytotoxicity: counterscreen for inhibitors of MERS-S pseudotyped particle cell entry (AID 1479147); settings: outcome: dose series up to 57.1 µM unless noted
[2] = Primary qHTS for inhibitors of MERS-S pseudo-typed particle cell entry (AID 1479149); settings: outcome: dose series up to 57.1 µM unless noted; further: nearly all actives have a fitted effect of over 60% in size
[3] = Primary qHTS for Vero E6 cytotoxicity: counterscreen for inhibitors of SARS-S pseudo-typed particle cell entry (AID 1479150); settings: outcome: dose series up to 57.1 µM unless noted
[4] = Cytotoxicity counterscreen for inhibitors of SARS-CoV-2 cell entry (AID 1645845); settings: outcome: dose series up to 57.1 µM unless noted; further: nearly all actives have a fitted effect of over 50% in size
Outline: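 Expi293F/hACE2 cells seeded overnight; cpd pin-transferred in DMSO, 1 h preincubation, + media, 48 h 37 C 5% CO2; ATPLite 1step luminescence; normalized to cells and no cells.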

[5] = Primary qHTS to identify inhibitors of SARS-CoV-2 cell entry (AID 1645846); settings: SARS-CoV-2 pseudovirus cell entry assay, luminescence; activity change, negative = inhibition: at 57.1 µM (top of the series) unless noted; further: nearly all actives have a fitted effect of over 45% in size; further: potency means the concentration at half of the fitted maximal effect
Outline: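 HEK293-ACE2 (Expi293F, stable hACE2), 1500 cells/well, o/n 37C; cpd 23 nL pin, 1 h; MLV-PP w/ SARS-CoV-2-S (Wuhan-Hu-1, Δ19 C-term); 48 h 37C; Bright-Glo luminescence; normalized vs S-PP and bald PP.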

Row | Structure (SMILES) | Potency [1] | Potency [2] | Potency [3] | Potency [4] | Potency [5] | activity change, negative = inhibition [5] [%]
1 | C=CCNc1c(O)cc2c(O)c1C[C@@H](C)C[C@H](OC)[C@H](O)[C@@H](C)/C=C(/C)[C@H](OC(N)=O)[C@@H](OC)/C=C\C=C(\C)C(=O)N2 | inactive | inactive | inactive | inactive | 3.16 µM (active) | -94
2 | O=C(O)CCC/C=C\C[C@@H]1[C@@H](/C=C/[C@@H](O)COc2cccc(Cl)c2)[C@H](O)C[C@@H]1O | inactive | inactive | inactive | inactive | inactive | –
